Results taken from the supplement of paper PMC10849652.
About 7,900 targets were measured; listed, in parts, are those with a hit and a random draw of the rest. About 0.6% of all pairs of compound and target were hits. Unmarked numbers belong to inactive results.

Legend:
Assay in all cases: log2 fold change, soluble protein after heating vs DMSO (PISA); higher = thermal stabilisation; K562 cells, 10 uM, 30 min; active = over 0.2 and 3.5 SD of the protein, either way, in both replicates (recomputed)
[1] = compound: COC1=CC=C(C=C1)CN2C=CC3=C2C=C(C=C3)C(=O)NO
How it was run: (§1)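 K562 cells at 2×10^6 cells/mL were exposed to 10 μM compound for 30 min, then aliquots were heated for 3 min across 48°C-58°C, pooled, and extracted in PBS containing 0.5% NP-40 at 4°C. The supernatant after 21,000xg for 90 min was taken as soluble protein and measured by TMTpro 16plex LC-MS/MS with channel sums equalised. Thermal stability is reported relative to control samples, with values from duplicates. Fold changes are given on a log2 scale.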

filanesib = compound: CON(C)C(=O)N1N=C(c2cc(F)ccc2F)S[C@@]1(CCCN)c1ccccc1 [filanesib]
How it was run: as §1

zotarolimus = compound: CO[C@H]1C[C@@H]2CC[C@@H](C)[C@@](O)(O2)C(=O)C(=O)N2CCCC[C@H]2C(=O)O[C@H]([C@H](C)C[C@@H]2CC[C@H](n3cnnn3)[C@H](OC)C2)CC(=O)[C@H](C)/C=C(\C)[C@@H](O)[C@@H](OC)C(=O)[C@H](C)C[C@H](C)/C=C/C=C/C=C/1C [zotarolimus]
How it was run: as §1

idasanutlin = compound: COc1cc(C(=O)O)ccc1NC(=O)[C@@H]1N[C@@H](CC(C)(C)C)[C@](C#N)(c2ccc(Cl)cc2F)[C@H]1c1cccc(Cl)c1F [idasanutlin]
How it was run: as §1

alisertib = compound: COc1cc(Nc2ncc3c(n2)-c2ccc(Cl)cc2C(c2c(F)cccc2OC)=NC3)ccc1C(=O)O [alisertib]
How it was run: as §1

[2] = compound: COc1cc2nc(-c3cc(F)ccc3O)nc(N[C@@H]3CNC[C@H]3C(C)(C)O)c2cc1OC
How it was run: as §1

gefitinib = compound: COc1cc2ncnc(Nc3ccc(F)c(Cl)c3)c2cc1OCCCN1CCOCC1 [gefitinib]
How it was run: as §1

[3] = compound: COc1cccc2cc(-c3nc([C@H]4CC[C@H](C(=O)O)CC4)n4ncnc(N)c34)[nH]c12
How it was run: as §1

lapatinib = compound: CS(=O)(=O)CCNCc1ccc(-c2ccc3ncnc(Nc4ccc(OCc5cccc(F)c5)c(Cl)c4)c3c2)o1 [lapatinib]
How it was run: as §1

[4] = compound: CS(=O)(=O)c1ccc(-c2cnc(N)c(C(=O)Nc3ccccc3)n2)cc1
How it was run: as §1

crizotinib = compound: C[C@@H](Oc1cc(-c2cnn(C3CCNCC3)c2)cnc1N)c1c(Cl)ccc(F)c1Cl [crizotinib]
How it was run: as §1

[5] = compound: C[C@@H]1COCCN1C2=NC(=NC(=C2)C3(CC3)S(=O)(=O)C)C4=C5C=CNC5=CC=C4
How it was run: as §1

[6] = compound: C[C@H](C1=CC=C(C=C1)C(=O)NC2=C3C=CNC3=NC=C2)N
How it was run: as §1

duvelisib = compound: C[C@H](Nc1ncnc2nc[nH]c12)c1cc2cccc(Cl)c2c(=O)n1-c1ccccc1 [duvelisib]
How it was run: as §1

tozasertib = compound: Cc1cc(Nc2cc(N3CCN(C)CC3)nc(Sc3ccc(NC(=O)C4CC4)cc3)n2)n[nH]1 [tozasertib]
How it was run: as §1

[7] = compound: Cc1cc(SCc2sc(-c3ccc(C(F)(F)F)cc3)nc2C)ccc1OCC(=O)O
How it was run: as §1

doramapimod = compound: Cc1ccc(-n2nc(C(C)(C)C)cc2NC(=O)Nc2ccc(OCCN3CCOCC3)c3ccccc23)cc1 [doramapimod]
How it was run: as §1

ispinesib = compound: Cc1ccc(C(=O)N(CCCN)[C@@H](c2nc3cc(Cl)ccc3c(=O)n2Cc2ccccc2)C(C)C)cc1 [ispinesib]
How it was run: as §1

pictilisib = compound: CS(=O)(=O)N1CCN(Cc2cc3nc(-c4cccc5[nH]ncc45)nc(N4CCOCC4)c3s2)CC1 [pictilisib]
How it was run: as §1

gandotinib = compound: Cc1cc(Nc2cc(CN3CCOCC3)c3nc(C)c(Cc4ccc(Cl)cc4F)n3n2)n[nH]1 [gandotinib]
How it was run: as §1

UniProt Q9NS93, sequence (Q9NS93 whole entry, looked up): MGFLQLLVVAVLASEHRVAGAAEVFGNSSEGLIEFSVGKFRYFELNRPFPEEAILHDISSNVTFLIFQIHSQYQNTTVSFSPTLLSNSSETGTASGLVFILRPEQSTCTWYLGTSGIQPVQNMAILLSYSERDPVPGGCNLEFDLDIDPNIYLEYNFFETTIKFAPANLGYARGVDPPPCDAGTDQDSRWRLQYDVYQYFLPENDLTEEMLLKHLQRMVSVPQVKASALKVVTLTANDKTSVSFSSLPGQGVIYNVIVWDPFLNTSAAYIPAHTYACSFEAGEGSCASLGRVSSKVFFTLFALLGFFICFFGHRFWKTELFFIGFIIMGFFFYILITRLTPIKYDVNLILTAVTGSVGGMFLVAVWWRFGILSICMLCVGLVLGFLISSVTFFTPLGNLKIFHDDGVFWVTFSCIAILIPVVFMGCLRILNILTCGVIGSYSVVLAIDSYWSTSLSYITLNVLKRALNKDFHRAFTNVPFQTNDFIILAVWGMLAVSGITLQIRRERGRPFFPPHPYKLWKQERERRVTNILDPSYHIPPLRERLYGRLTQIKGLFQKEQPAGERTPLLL
UniProt Q9H4I9, sequence (Q9H4I9 whole entry, looked up): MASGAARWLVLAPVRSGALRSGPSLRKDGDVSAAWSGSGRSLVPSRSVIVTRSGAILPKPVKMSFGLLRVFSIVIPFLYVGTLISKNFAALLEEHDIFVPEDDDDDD
UniProt Q9UQ35, sequence (Q9UQ35 whole entry, looked up): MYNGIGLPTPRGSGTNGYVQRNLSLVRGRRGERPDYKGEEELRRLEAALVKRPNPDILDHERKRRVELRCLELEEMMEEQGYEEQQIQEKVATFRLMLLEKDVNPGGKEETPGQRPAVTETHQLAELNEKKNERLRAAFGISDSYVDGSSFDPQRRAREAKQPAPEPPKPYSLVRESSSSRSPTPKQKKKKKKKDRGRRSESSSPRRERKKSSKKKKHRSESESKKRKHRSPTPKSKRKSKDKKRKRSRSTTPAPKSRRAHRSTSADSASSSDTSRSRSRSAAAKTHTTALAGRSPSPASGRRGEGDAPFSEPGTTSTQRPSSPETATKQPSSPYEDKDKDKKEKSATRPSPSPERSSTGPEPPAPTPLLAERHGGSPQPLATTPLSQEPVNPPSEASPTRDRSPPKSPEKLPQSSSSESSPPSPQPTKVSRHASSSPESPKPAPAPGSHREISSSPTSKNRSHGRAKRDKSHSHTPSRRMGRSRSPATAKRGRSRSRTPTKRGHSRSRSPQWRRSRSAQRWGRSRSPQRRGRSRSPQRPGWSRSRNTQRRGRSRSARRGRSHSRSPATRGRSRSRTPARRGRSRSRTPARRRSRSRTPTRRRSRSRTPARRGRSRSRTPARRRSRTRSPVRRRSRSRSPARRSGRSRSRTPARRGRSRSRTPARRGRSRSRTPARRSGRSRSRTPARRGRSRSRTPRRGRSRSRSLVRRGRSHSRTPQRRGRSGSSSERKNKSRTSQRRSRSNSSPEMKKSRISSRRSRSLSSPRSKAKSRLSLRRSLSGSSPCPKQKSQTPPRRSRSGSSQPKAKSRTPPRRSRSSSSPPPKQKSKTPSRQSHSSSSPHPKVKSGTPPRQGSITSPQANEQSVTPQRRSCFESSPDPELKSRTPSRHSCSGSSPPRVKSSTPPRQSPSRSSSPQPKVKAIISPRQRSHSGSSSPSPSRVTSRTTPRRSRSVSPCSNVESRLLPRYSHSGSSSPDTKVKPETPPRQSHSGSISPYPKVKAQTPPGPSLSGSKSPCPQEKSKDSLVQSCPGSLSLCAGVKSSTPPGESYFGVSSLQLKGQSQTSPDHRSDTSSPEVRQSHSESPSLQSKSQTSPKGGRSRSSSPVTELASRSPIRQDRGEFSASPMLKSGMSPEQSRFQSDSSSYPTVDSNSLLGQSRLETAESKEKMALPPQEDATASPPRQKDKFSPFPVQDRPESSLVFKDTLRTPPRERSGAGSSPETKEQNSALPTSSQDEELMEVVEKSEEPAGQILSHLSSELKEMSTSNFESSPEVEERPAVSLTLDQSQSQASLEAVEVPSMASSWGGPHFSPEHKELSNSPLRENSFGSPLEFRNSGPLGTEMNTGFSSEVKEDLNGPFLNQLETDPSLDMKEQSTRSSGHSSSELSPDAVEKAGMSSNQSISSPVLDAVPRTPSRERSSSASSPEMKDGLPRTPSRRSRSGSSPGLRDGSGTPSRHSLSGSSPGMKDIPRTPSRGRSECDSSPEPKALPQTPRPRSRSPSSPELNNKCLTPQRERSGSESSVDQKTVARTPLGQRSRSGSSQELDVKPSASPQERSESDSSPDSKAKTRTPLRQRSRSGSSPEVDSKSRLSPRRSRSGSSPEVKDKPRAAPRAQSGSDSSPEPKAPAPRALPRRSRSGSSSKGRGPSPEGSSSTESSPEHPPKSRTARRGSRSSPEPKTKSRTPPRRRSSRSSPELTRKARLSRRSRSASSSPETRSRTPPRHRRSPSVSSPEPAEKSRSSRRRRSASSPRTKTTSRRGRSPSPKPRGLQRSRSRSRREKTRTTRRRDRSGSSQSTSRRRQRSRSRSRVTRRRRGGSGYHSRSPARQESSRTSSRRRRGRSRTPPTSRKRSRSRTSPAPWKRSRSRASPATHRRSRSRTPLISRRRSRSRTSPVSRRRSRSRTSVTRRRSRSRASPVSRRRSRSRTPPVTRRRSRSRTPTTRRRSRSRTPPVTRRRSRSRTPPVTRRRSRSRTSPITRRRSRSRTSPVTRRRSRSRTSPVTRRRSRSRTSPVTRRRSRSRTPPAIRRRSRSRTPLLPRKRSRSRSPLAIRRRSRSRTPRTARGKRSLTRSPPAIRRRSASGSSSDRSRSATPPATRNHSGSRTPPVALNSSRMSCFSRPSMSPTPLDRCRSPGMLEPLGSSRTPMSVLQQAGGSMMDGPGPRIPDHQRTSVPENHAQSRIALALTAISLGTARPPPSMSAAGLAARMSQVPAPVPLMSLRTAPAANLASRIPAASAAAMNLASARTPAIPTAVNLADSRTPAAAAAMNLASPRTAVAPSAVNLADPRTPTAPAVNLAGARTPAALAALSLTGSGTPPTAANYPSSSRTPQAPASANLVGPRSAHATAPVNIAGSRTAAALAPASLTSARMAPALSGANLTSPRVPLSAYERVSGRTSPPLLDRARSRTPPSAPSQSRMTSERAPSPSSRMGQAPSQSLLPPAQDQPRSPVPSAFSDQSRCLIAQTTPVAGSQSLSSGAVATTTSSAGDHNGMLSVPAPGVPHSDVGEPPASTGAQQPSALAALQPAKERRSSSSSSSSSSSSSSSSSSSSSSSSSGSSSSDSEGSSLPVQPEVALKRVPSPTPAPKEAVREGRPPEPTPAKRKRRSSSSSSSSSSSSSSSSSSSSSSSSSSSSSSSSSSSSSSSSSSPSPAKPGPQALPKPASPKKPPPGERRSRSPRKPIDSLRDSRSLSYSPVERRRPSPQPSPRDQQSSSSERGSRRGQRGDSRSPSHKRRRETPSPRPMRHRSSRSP
UniProt Q9C0B7, sequence (Q9C0B7 whole entry, looked up): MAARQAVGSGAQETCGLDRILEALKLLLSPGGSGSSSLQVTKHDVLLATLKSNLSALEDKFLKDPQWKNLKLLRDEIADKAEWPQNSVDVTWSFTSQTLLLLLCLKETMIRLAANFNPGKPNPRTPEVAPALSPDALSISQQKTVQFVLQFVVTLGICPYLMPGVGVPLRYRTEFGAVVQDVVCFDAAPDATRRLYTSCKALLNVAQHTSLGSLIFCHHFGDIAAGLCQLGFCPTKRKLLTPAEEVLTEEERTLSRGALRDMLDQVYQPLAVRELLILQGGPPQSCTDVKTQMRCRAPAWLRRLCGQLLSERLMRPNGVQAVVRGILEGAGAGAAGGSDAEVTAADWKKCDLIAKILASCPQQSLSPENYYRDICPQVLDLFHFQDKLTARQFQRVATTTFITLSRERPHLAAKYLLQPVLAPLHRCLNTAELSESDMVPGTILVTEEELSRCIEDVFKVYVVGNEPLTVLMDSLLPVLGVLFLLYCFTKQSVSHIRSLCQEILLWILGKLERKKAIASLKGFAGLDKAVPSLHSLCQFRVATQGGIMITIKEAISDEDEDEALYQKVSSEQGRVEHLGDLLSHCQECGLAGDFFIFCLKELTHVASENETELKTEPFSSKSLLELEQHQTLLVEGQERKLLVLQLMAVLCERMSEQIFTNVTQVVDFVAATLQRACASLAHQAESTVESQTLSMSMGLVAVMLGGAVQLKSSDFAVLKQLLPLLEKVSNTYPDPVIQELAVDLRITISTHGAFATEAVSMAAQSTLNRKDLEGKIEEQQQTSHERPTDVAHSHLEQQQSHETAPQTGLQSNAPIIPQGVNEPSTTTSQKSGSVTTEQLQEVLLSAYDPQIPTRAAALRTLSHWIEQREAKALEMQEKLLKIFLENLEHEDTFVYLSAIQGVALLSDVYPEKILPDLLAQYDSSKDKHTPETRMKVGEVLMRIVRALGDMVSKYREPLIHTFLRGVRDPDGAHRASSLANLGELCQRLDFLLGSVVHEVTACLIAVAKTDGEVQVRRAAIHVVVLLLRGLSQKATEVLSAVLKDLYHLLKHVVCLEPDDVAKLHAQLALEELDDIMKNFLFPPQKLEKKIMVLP
UniProt Q8N1S5, sequence (Q8N1S5 whole entry, looked up): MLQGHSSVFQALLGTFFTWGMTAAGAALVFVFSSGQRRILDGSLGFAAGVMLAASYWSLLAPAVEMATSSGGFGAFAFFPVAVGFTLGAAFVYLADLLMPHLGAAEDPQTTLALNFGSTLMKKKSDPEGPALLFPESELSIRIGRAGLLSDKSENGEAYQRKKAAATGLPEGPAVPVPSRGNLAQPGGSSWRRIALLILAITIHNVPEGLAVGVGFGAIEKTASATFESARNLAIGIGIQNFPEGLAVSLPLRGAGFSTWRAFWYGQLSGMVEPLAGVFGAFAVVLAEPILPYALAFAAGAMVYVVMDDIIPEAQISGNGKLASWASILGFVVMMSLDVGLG
UniProt Q9BYN0, sequence (Q9BYN0 whole entry, looked up): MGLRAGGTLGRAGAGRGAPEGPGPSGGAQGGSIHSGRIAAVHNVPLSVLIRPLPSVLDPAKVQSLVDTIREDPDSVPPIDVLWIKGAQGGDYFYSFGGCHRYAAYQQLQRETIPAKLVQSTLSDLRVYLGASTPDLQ

Target	log2 fold change [1]	log2 fold change (filanesib)	log2 fold change (zotarolimus)	log2 fold change (idasanutlin)	log2 fold change (alisertib)	log2 fold change [2]	log2 fold change (gefitinib)	log2 fold change [3]	log2 fold change (lapatinib)	log2 fold change [4]	log2 fold change (crizotinib)	log2 fold change [5]	log2 fold change [6]	log2 fold change (duvelisib)	log2 fold change (tozasertib)	log2 fold change [7]	log2 fold change (doramapimod)	log2 fold change (ispinesib)	log2 fold change (pictilisib)	log2 fold change (gandotinib)
TANGO6 (UniProt Q9C0B7)	-0.025	0.04	0.061	-0.112	0.032	-0.015	-0.049	-0.036	0.022	0.006	-0.123	-0.022	0.366 (active)	0.087	-0.124	0.078	-0.004	-0.085	–	–
SLC29A3 (UniProt Q9BZD2)	0.009	-0.258	-0.015	-0.113	0	-0.08	-0.08	0.019	-0.118	0.014	-0.559 (active)	-0.098	0.078	0.069	0.097	0.055	0.015	-1.02 (active)	–	–
SLC44A2 isoform 2 (UniProt Q8IWA5)	0.018	0.048	-0.028	0.026	-0.118	–	0.002	0.057	–	0.019	0.113	0.026	-0.123	0.154	-0.022	-0.046	0.055	0.069	0.13	-0.017
SMDT1 (UniProt Q9H4I9)	-0.053	-0.39 (active)	-0.014	-0.087	-0.058	–	–	0.014	–	0.144	0.042	0.017	-0.035	0.026	-0.014	0	0.054	–	0.095	-0.23
TATDN2 (UniProt Q93075)	-0.011	0.002	0.006	0.012	–	-0.015	-0.037	–	0.021	0.002	-0.061	0.028	0.078	0.019	0.136	0.045	0.063	–	-0.016	0.106
SRXN1 (UniProt Q9BYN0)	0.406	0.076	0.022	-0.028	0.098	-0.036	0.012	0.001	0.151	0.009	-0.295	0.09	-0.091	–	-0.086	–	0.076	-0.16	-0.562 (active)	0.01
STXBP5 (UniProt Q5T5C0)	-0.012	-0.039	0	-0.022	-0.084	0.015	-0.006	0.003	0.023	-0.021	-0.024	0.006	0.047	0.066	0.017	-0.002	0.026	-0.058	-0.038	-0.029
SMARCE1 (UniProt Q969G3)	0.035	0.058	0.052	0.013	-0.21	-0.07	0.066	0.206	0.038	-0.088	0.011	0.048	0.093	0.014	0.091	0.135	0.052	0.048	-0.062	-0.087
SRRM2 (UniProt Q9UQ35)	0.018	0.097	0.05	0.166	-0.121	-0.293	0.018	0.028	0.01	-0.048	-0.246	0.021	-0.255	-0.044	0.013	0.012	0.044	-0.131	0.117	-0.13
SLC38A2 (UniProt Q96QD8)	-0.041	-0.205	0.048	0.011	-0.019	-0.122	-0.099	0.097	-0.055	0.031	0.028	0.075	-0.075	0.068	-0.009	0	-0.03	-0.049	–	–
SRPRA (UniProt P08240)	0.008	-0.022	-0.005	-0.107	-0.005	0.122	-0.032	-0.002	0.013	0.066	0.036	0.061	0.01	0.036	-0.009	0.063	-0.044	0.045	-0.012	-0.042
SYNE1 (UniProt Q8NF91)	0.316	-0.079	0.019	-0.029	0.002	–	0.049	0.084	–	0.096	-0.132	-0.041	0.104	0.103	-0.187	-0.04	0.061	-0.159	0.187	0.109
TBC1D20 isoform 3 (UniProt Q96BZ9)	0.026	-0.023	0.136	-0.184	-0.089	0.102	0.148	-0.032	-0.03	0.039	-0.121	0.088	0.036	–	–	–	0.05	0.113	-0.073	-0.078
SORT1 (UniProt Q99523)	0.058	-0.066	0.002	0.008	-0.016	-0.032	0.028	0.056	0.022	0.007	-0.742 (active)	-0.019	-0.051	0.023	-0.001	-0.066	-0.042	-0.032	0.003	-0.069
TM7SF3 (UniProt Q9NS93)	-0.002	-0.218	-0.042	-0.015	-0.217	0.101	-0.066	0.248	0.014	-0.01	-0.432 (active)	–	-0.216	0.007	-0.054	-0.003	0.052	-0.343 (active)	–	–
SLC39A11 (UniProt Q8N1S5)	-0.014	-0.01	-0.078	-0.056	-0.113	-0.04	0.001	0.047	-0.038	0.121	0.109	–	-0.066	-0.085	0.116	-0.126	0.009	0.085	-0.117	0.271
SLC38A7 (UniProt Q9NVC3)	-0.042	-0.098	0.095	-0.077	-0.136	0.01	0.035	0.069	-0.057	-0.018	-0.449	0.045	-0.009	–	0.052	–	0.035	-0.842 (active)	0.022	-0.412
